A number with no mark means an inactive call. Calls follow the shape of the dose curve; as a rule, active = well fitted inhibition curve with a large enough effect in the repeat runs (not every such curve was filed as active); inconclusive = weak or mixed curves; inactive = flat fitted curve, though single readings scatter.
Target: Thyrotropin-releasing hormone receptor (Homo sapiens) (UniProt P34981)
Test: qHTS assay to identify small molecule antagonists of the thyrotropin-releasing hormone receptor (TRHR) signaling pathway (AID 1346877)
Conditions: TRHR-HEK293, TRH-induced calcium fluorescence, antagonist mode; series mostly up to 51.3 µM; activity, negative = inhibition: at the top concentration
Excerpt: National Center for Advancing Translational Sciences [NCATS]
NIH Chemical Genomics Center [NCGC]
U.S. Environmental Protection Agency [EPA]
National Institutes of Environmental Health Sciences [NIEHS]
National Toxicology Program [NTP]
U.S. Food and Drug Administration [FDA]
Thyrotropin-releasing hormone (TRH) receptor (TRHR) is a G-protein-coupled receptor which binds the tripeptide thyrotropin releasing hormone. TRHR is found in the brain and, when bound by TRH, acts (through phospholipase C) to increase intracellular inositol trisphosphate. It plays a crucial role in the anterior pituitary where it controls the synthesis and secretion of thyroid stimulating hormone and prolactin. The TRHR-Hek293 assay is a cell-based assay, and it has the potential to screen G protein-coupled receptors. A compound/drug can either activate (agonist) or suppress (antagonist) GPCRs that can be monitored by levels of intracellular calcium. In this assay, the Tox21 10K compound library was screened to identify potential TRHR antagonists.
Tox21 Assay Protocol Summary:
The TRHR-Hek293 cells were dispensed at 1500cells/4uL/well in 1536-well black-clear bottom plates using a Multidrop dispenser. After the assay plates were incubated at a 37 C/5% CO2 incubator for 18 hours, 4 uL of Dye-Loading Solution was added to each well. The plates were incubated at 37 C for 2 hours. For agonist mode, 23 nL of compounds dissolved in DMSO, positive controls or DMSO only was transferred to the assay plate by a pin tool. The fluorescence intensity in the plates was measured using FDSS 7000EX kinetic plate reader for 3 min at 1 sec intervals. For antagonist mode, 23 nL of compounds dissolved in DMSO, positive controls or DMSO only was transferred to the assay plate by a pin tool. After 5 min incubation at room temperature, 1 uL of TRH was added on the top of the cell/compound mixtures to achieve a final agonist concentration of 1 nM. The fluorescence intensity in the plates was measured using FDSS 7000EX kinetic plate reader for 3 min at 1 sec intervals. Each test compound was measured at 15 concentrations and in triplicates.
% is scaled to controls: 0 for no effect and ±100 for the full control effect.

Thyrotropin-releasing hormone receptor (Homo sapiens), sequence (P34981 whole entry, looked up): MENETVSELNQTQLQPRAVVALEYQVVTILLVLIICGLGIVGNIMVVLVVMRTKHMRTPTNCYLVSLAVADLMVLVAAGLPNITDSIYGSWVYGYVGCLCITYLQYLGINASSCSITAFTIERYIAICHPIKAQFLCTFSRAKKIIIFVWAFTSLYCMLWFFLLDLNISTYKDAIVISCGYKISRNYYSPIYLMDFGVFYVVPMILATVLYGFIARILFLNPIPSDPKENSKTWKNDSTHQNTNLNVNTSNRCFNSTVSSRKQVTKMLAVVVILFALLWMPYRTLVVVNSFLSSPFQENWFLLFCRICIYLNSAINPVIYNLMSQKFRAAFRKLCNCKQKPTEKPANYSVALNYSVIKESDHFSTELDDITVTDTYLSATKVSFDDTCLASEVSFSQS

| SMILES | activity, negative = inhibition |
| --- | --- |
| C[C@@H](O)[C@H]1C(=O)N2C(C(=O)O)=C([C@H]3CCCO3)S[C@H]12 | 0.243% [at 23.6 µM] |
| Cc1ccc(OC(=O)c2ccccc2O)cc1 | -1.1% |
| CC/C=C1/OC(=O)c2ccccc21 | 0.514% |
| COC(=O)CCS | 7.26% |
| COC(=O)[C@H]1[C@H]2C[C@@H]3c4[nH]c5cc(OC)ccc5c4CCN3C[C@H]2C[C@@H](OC(=O)/C=C/c2ccc(O)c(OC)c2)[C@@H]1OC | -2.03% [at 23.6 µM] |
| CC(C)=CCC/C(C)=C/CC/C(C)=C/CCC(=O)OC/C=C(\C)CCC=C(C)C | 0.268% [at 23.6 µM] |
| N#CCc1ccc(Cl)cc1Cl | 8.39% |
| CC(C)(O)c1ccc(CNC(=O)c2cccnc2Oc2ccc3nonc3c2)cc1 | 1.19% |
| CC(CCC(=O)O)C(=O)O (stereo not given) | 5.35% |
| O=C(Cn1ccnc1[N+](=O)[O-])NCCO | 0.56% [at 23.6 µM] |
| C[C@H]1C[C@H](O)c2ccsc2S1(=O)=O | 0.887% [at 23.6 µM] |
| CC(C)(C)C(=O)C(=O)O | 2.66% |
| CCCCCC[C@@H](O)C/C=C\CCCCCCCC(=O)O | -1.24% |
| COC(=O)CS | -0.047% |
| CC1CC(OC(=O)C(O)c2ccccc2)CC(C)(C)N1C (stereo not given) | -3.02% [at 23.6 µM] |
| CC(C)c1nc(CN(C)C(=O)N[C@H](C(=O)N[C@@H](Cc2ccccc2)C[C@H](O)[C@H](Cc2ccccc2)NC(=O)OCc2cncs2)C(C)C)cs1 | -4.08% [at 23.6 µM] |
| O=C1c2ccccc2C(=O)C1c1nc2ccccc2c(Br)c1O | -3.45% |
| CCn1cc(C(=O)O)c(=O)c2cc(F)c(N3CCNCC3)cc21 | 5.11% [at 23.6 µM] |
| O=C(O)c1cccc(-c2noc(-c3ccccc3F)n2)c1 | -1.76% [at 23.6 µM] |
| O=C1NC(=O)c2cc([N+](=O)[O-])ccc21 | -2.43% |

| SMILES | activity, negative = inhibition |
| --- | --- |
| CC1=Nc2ccc3ccccc3c2C1(C)C | 10.5% |
| C[C@@H]1CN(CCCn2c3ccccc3c3ccccc32)C[C@H](C)N1 | 1.96% [at 23.6 µM] |
| CCC(OCCCOC)OC(C)=O (stereo not given) | -2.34% |
| OC[C@H]1O[C@@H](n2cnc3c(=S)nc[nH]c32)[C@H](O)[C@@H]1O | -1.91% [at 23.6 µM] |
| CCCCCCCCC(CCCCCC)C(=O)O (stereo not given) | 19.6% |
| CCc1ccccc1 | 1.81% |
| O=C(O)C[C@H](NC(=O)OCc1ccccc1)C(=O)O | -3.14% |
| COc1cc(N)c(Cl)cc1C(=O)NC1CCN(CCCOc2ccc(F)cc2)CC1OC (stereo not given) | -6.32% [at 23.6 µM] |
| CN1CCCN=C1COC(=O)C(O)(c1ccccc1)C1CCCCC1 (stereo not given) | 2.75% [at 23.6 µM] |
| Brc1cc(Br)c(Oc2cc(Br)c(Br)cc2Br)cc1Br | 1.88% [at 23.6 µM] |
| CCOC(=O)C1=C(C)NC(C)=C(C(=O)OC)C1c1cccc(Cl)c1Cl (stereo not given) | 2.53% [at 23.6 µM] |
| CC(=O)Nc1cc(S(=O)(=O)O)cc2cc(S(=O)(=O)O)c(N=Nc3ccccc3)c(O)c12 | 1.41% |
| O=C1c2ccccc2C(=O)C1c1ccc(Br)cc1 | 1.35% [at 23.6 µM] |
| Cc1ccc(C(C)(C)O)cc1 | -0.736% |
| CO/N=C(/C(=O)N[C@@H]1C(=O)N2C(C(=O)O)=C(COC(N)=O)CS[C@H]12)c1ccco1 | 4.96% |
| OC(CCN1CCCC1)(c1ccccc1)C1CCCCC1 (stereo not given) | 3.97% [at 23.6 µM] |
| Cc1ccc2c(Br)cc(Br)c(O)c2n1 | -5.98% [at 23.6 µM] |
| C=C1CCC2CC1C2(C)C (stereo not given) | -0.674% |
| O=c1[nH]ncc2ccccc12 | 3.7% |
| CC1(C)S[C@@H]2[C@H](NC(=O)C(c3ccccc3)S(=O)(=O)O)C(=O)N2[C@H]1C(=O)O (stereo not given in full) | 4.55% [at 23.6 µM] |

Reference: PubChem BioAssay (Tox21)
